Each structure is given as a SMILES string. Results filed as inconclusive are left out. Calls of active or inactive are those of the source. The calls were made as follows, unless noted: active = hit-call score of the fitted dose curve at least 0.9, where 1 is the maximum; inactive = score below 0.9.

In assay [1] the target is human Vitamin D Receptor (VDR), VDR (gene 7421) (UniProt P11473). Kind of assay: ATG_VDR_TRANS: Attagene TRANS-FACTORIAL HepG2 Assay for human Vitamin D Receptor (VDR) (AID 2283022; active = hit-call score of the fitted dose curve at least 0.9, where 1 is the maximum). In short, it runs like this:
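HepG2 cells were transiently transfected with multiple GAL4-UAS reporter units, so signal reflects exogenous chimeric receptor-Gal4 activity. After 24 h compound exposure, reporter mRNA was measured by RT-PCR, fluorescent labelling and capillary electrophoresis, fitted for gain of signal versus DMSO.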

Read-out in assay [2]: Interleukin-8 (IL8), CXCL8 (gene 3576)
Kind of assay: BSK_3C_IL8: BioMAP Diversity Plus: 3C Assay for Interleukin-8 (IL8) Biomarker Activity (AID 2283020). To be noted: primary human endothelial cells (HUVEC); actives raise or lower the signal. In short, it runs like this: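 Primary human umbilical vein endothelial cells (3C system) were exposed to test chemical for 24 h, then IL-8 was quantified by ELISA. Responses were fitted bidirectionally against DMSO vehicle as baseline.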

Read-out in assay [3]: Monokine induced gamma interferon (MIG), CXCL9 (gene 4283)
As to the kind of experiment: BSK_3C_MIG: BioMAP Diversity Plus: 3C Assay for Monokine induced gamma interferon (MIG) Biomarker Activity (AID 2283021).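 As to AC50: MIG protein level measured by immunoassay in the treated endothelial cultures.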 Conditions: primary human endothelial cells (HUVEC); actives raise or lower the signal. In short, it runs like this:
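Primary human umbilical vein endothelial cells in the 3C system were exposed to chemical for 24 h, after which MIG was quantified by ELISA. Activity was fitted bidirectionally against DMSO as negative control and baseline.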

Assay [4] in a line: BSK_3C_SRB: Viability Assessment in the BioMAP Diversity Plus: 3C Assay (AID 2283023).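 Also: fitted both ways against DMSO so a hit may be signal rise or drop.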 To be noted: primary human endothelial cells (HUVEC). In short, it runs like this: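 Primary human umbilical vein endothelial cells in the 3C system were read 24 h after compound dosing. Total protein was stained with 0.1% sulforhodamine B after 10% TCA fixation and read at 560 nm, with bidirectional fitting against DMSO as baseline.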

Read-out in assay [5]: Matrix Metallopeptidase 1 (MMP1), MMP1 (gene 4312)
Kind of assay: BSK_BE3C_MMP1: BioMAP Diversity Plus: BE3C Assay for Matrix Metallopeptidase 1 (MMP1) Biomarker Activity (AID 2283024). Conditions: primary human bronchial epithelial cells; actives raise or lower the signal. In short, it runs like this:
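Primary human bronchial epithelial cells were dosed with test chemicals, and MMP1 levels were measured by ELISA 24 h later. Data were fitted bidirectionally against DMSO as the negative control and activity baseline.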

Assay [6] in a line: BSK_3C_Vis: BioMAP Diversity Plus: 3C Assay for Morphology Visualization (AID 2283025).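 Also: fitted both ways so gain or loss versus DMSO counts.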 To be noted: primary human endothelial cells (HUVEC). In a few lines: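 Human umbilical vein endothelial cells in the 3C system were imaged by light microscopy 24 h after chemical dosing to record cell morphology. Activity was fitted bidirectionally against DMSO as negative control and baseline; the endpoint serves as a background control.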

Read-out in assay [7]: Pselectin, SELP (gene 6403)
As to the kind of experiment: BSK_4H_Pselectin: BioMAP Diversity Plus: 4H Assay for Pselectin Biomarker Activity (AID 2283026). To be noted: primary human endothelial cells (HUVEC); actives raise or lower the signal. In short, it runs like this: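 Primary human umbilical vein endothelial cells were exposed to test chemical for 24 h, then cell-surface P-selectin was quantified by ELISA. Activity was fitted bidirectionally against DMSO as negative control and baseline.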

The nature of assay [8]: BSK_4H_SRB: Viability Assessment in the BioMAP Diversity Plus: 4H Assay (AID 2283027).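 Also: cells exposed to compound for 24 h before staining.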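 As to AC50: curves fitted both ways versus DMSO so AC50 may be loss or gain.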 Conditions: primary human endothelial cells (HUVEC). In a few lines:
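Absorbance at 560 nm of SRB-stained total protein served as the viability read-out in confluent primary human umbilical vein endothelium 24 h after chemical treatment. Curves were fitted bidirectionally against DMSO as negative control.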

The nature of assay [9]: BSK_BE3C_SRB: Viability Assessment in the BioMAP Diversity Plus: BE3C Assay (AID 2283028). Conditions: primary human bronchial epithelial cells. In short, it runs like this: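 Human primary bronchial epithelial cells were exposed to test chemicals for 24 h. Total protein in parallel cultures was then measured by staining with 0.1% sulforhodamine B after 10% TCA fixation, with absorbance read at 560 nm. Activity was fitted bidirectionally against DMSO.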

Read-out in assay [10]: Thrombomodulin, THBD (gene 7056)
As to the kind of experiment: BSK_3C_Thrombomodulin: BioMAP Diversity Plus: 3C Assay for Thrombomodulin Biomarker Activity (AID 2283029). To be noted: primary human endothelial cells (HUVEC); actives raise or lower the signal. In short, it runs like this:
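Primary human umbilical vein endothelial cells (3C system) were exposed to chemical for 24 h, then thrombomodulin levels were measured by ELISA. Activity was fitted bidirectionally against the DMSO negative control as baseline.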

Read-out in assay [11]: Urokinase-type plasminogen activator receptor (uPAR), PLAUR (gene 5329)
Kind of assay: BSK_4H_uPAR: BioMAP Diversity Plus: 4H Assay for Urokinase-type plasminogen activator receptor (uPAR) Biomarker Activity (AID 2283030). To be noted: primary human endothelial cells (HUVEC); actives raise or lower the signal. In a few lines: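 Primary human umbilical vein endothelial cells were exposed to chemical for 24 h before cell-surface uPAR was quantified by ELISA. Activity was fitted bidirectionally against the DMSO negative control baseline.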

Read-out in assay [12]: Human Leukocyte Antigen - DR isotype (HLADR), HLA-DRA (gene 3122)
As to the kind of experiment: BSK_BE3C_HLADR: BioMAP Diversity Plus: BE3C Assay for Human Leukocyte Antigen - DR isotype (HLADR) Biomarker Activity (AID 2283032). To be noted: primary human bronchial epithelial cells; actives raise or lower the signal. In a few lines:
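Human primary bronchial epithelial cells in the BE3C system were exposed to chemicals for 24 h, after which HLA-DR levels were quantified by ELISA. Activity was fitted bidirectionally, gain or loss of signal, against DMSO as negative control and baseline.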

Read-out in assay [13]: Vascular cell adhesion molecule 1 (VCAM1), VCAM1 (gene 7412)
Kind of assay: BSK_4H_VCAM1: BioMAP Diversity Plus: 4H Assay for Vascular cell adhesion molecule 1 (VCAM1) Biomarker Activity (AID 2283033).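 As to outcome: cell-surface VCAM-1 protein measured by ELISA.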 To be noted: primary human endothelial cells (HUVEC); actives raise or lower the signal. In short, it runs like this:
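Primary human umbilical vein endothelial cells were exposed to chemicals for 24 h, after which VCAM-1 was quantified by ELISA. Responses were fitted bidirectionally against DMSO as negative control and activity baseline.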

Read-out in assay [14]: Interferon-gamma inducible Protein 10 (IP10), CXCL10 (gene 3627)
As to the kind of experiment: BSK_BE3C_IP10: BioMAP Diversity Plus: BE3C Assay for Interferon-gamma inducible Protein 10 (IP10) Biomarker Activity (AID 2283034). To be noted: primary human bronchial epithelial cells; actives raise or lower the signal. In short, it runs like this: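 Human primary bronchial epithelial cells were exposed to chemicals for 24 hours, after which IP-10 levels were measured by ELISA. Data were fitted bidirectionally against DMSO, which served as the negative control and activity baseline.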

Read-out in assay [15]: Monokine induced gamma interferon (MIG), CXCL9 (gene 4283)
As to the kind of experiment: BSK_BE3C_MIG: BioMAP Diversity Plus: BE3C Assay for Monokine induced gamma interferon (MIG) Biomarker Activity (AID 2283035).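 Also: MIG protein measured by ELISA in BE3C cultures after 24 h of dosing.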 To be noted: primary human bronchial epithelial cells; actives raise or lower the signal. In short, it runs like this: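 MIG level was determined by ELISA after 24 h chemical treatment of primary human bronchial epithelial cells. Values were fitted bidirectionally with DMSO as the negative control and activity baseline.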

Read-out in assay [16]: Transforming growth factor beta 1 (TGFb1), TGFB1 (gene 7040)
Kind of assay: BSK_BE3C_TGFb1: BioMAP Diversity Plus: BE3C Assay for Transforming growth factor beta 1 (TGFb1) Biomarker Activity (AID 2283036). To be noted: primary human bronchial epithelial cells; actives raise or lower the signal. In short, it runs like this:
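Human primary bronchial epithelial cells (BE3C system) were dosed with chemical and TGF-b1 levels measured by ELISA at 24 h. Activity was fitted bidirectionally relative to DMSO negative control as baseline.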

Read-out in assay [17]: Plasminogen activator inhibitor-1 (PAI1), SERPINE1 (gene 5054)
Kind of assay: BSK_BE3C_PAI1: BioMAP Diversity Plus: BE3C Assay for Plasminogen activator inhibitor-1 (PAI1) Biomarker Activity (AID 2283037). Conditions: primary human bronchial epithelial cells; actives raise or lower the signal. In short, it runs like this: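 Human primary bronchial epithelial cells were exposed to chemical for 24 h, then PAI-1 was quantified by ELISA. Activity was fitted bidirectionally relative to the DMSO negative control baseline.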

Read-out in assay [18]: urokinase plasminogen activator (uPA), PLAU (gene 5328)
As to the kind of experiment: BSK_BE3C_uPA: BioMAP Diversity Plus: BE3C Assay for urokinase plasminogen activator (uPA) Biomarker Activity (AID 2283038).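 Also: uPA protein level quantified by ELISA in cell cultures; uPA read one day after compound addition.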 To be noted: primary human bronchial epithelial cells; actives raise or lower the signal. In short, it runs like this:
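Human primary bronchial epithelial cells were exposed to chemical for 24 h, then uPA levels were measured by ELISA. Responses were fitted bidirectionally against DMSO as negative control and baseline. Parallel SRB staining of total protein gauged overt cytotoxicity.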

Read-out in assay [19]: Urokinase-type plasminogen activator receptor (uPAR), PLAUR (gene 5329)
As to the kind of experiment: BSK_BE3C_uPAR: BioMAP Diversity Plus: BE3C Assay for Urokinase-type plasminogen activator receptor (uPAR) Biomarker Activity (AID 2283039).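 Also: cells exposed to compound for one day before measurement.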 To be noted: primary human bronchial epithelial cells; actives raise or lower the signal. In a few lines: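 Primary human bronchial epithelial cells were dosed with chemical and harvested 24 h later; uPAR was quantified by ELISA. Activity was fitted bidirectionally against DMSO as negative control and baseline.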

Read-out in assay [20]: Vascular endothelial growth factor receptor 2 (Homo sapiens) (UniProt P35968)
As to the kind of experiment: BSK_4H_VEGFRII: BioMAP Diversity Plus: 4H Assay for Vascular endothelial growth factor receptor 2 (VEGFR2) Biomarker Activity (AID 2283031). To be noted: primary human endothelial cells (HUVEC); actives raise or lower the signal. In a few lines: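 Primary human umbilical vein endothelial cells in the BioMAP 4H system were dosed with test chemical, and 24 h later VEGFRII was measured by ELISA. Activity was fitted bidirectionally against DMSO as negative control and baseline.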

human Vitamin D Receptor (VDR), VDR (gene 7421), sequence (P11473 whole entry, looked up, the tested form may be a part): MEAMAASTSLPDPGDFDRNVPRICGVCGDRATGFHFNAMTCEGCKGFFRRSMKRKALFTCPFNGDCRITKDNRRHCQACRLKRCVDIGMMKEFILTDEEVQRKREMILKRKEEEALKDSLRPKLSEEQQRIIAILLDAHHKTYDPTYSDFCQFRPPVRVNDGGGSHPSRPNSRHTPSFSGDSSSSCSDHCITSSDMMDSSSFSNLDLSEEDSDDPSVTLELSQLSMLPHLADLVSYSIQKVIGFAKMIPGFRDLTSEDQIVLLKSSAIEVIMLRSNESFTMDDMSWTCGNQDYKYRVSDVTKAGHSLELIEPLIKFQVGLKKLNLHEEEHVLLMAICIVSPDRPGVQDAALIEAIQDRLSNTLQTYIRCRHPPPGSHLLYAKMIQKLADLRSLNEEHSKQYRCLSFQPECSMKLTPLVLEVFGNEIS

As for `Cc1ccc2c(c1)OCC(=O)CO2`, the outcome in assay [1] was inactive.
As to `CCOC(C=C(C)CCC=C(C)C)OCC`, the AC50 is 29.8 µM (active) in [2]; 36 µM (active) in assay [3]; 31.2 µM (active) in [4]; 37.1 µM (active) in [6]; 30.2 µM (active) in [7]; 31 µM (active) in assay [8]. Further, the AC50 in assay [10] was 3.97 µM (active); in [11] it was 35.2 µM (active); in assay [13], 31.5 µM (active). The outcome in [5], in assay [9], in assay [12], in assay [14], in [15] and in assay [16] was inactive. In addition, the result in assay [17], in assay [18] and in assay [19] was inactive.
As for `O=S(=O)(O)c1ccc(Cl)cc1`, in assay [1], the compound was classed as inactive.
As to `CN1CN(C)CN(C)C1`, the compound was called inactive in [1].
Turning to `C[Si](C)O[Si](C)C`, the compound was classed as inactive in assay [1].
Turning to `CCCCCCCC/C=C\CCCCCCCC(=O)OCC(O)CO` (stereo not given), the call in [1] was inactive.
For `Oc1ccc2c(c1)CCC2`, in assay [1], the compound was classed as inactive.
`OCCCc1cccnc1`: in [1], the result was inactive.
With `CCCCCCCCCCCCC[N+](C)(C)Cc1ccccc1`, the call in assay [1] was inactive.
Still for that read-out and setting: the value for `CC(C)C(=O)OCc1ccccc1` was “inactive”.
Regarding `NC(=O)C(F)(F)C(F)(F)C(F)(F)C(F)(F)C(F)(F)C(F)(F)C(F)(F)F`, the outcome in assay [2], in [3], in assay [4], in [5], in assay [7] and in [8] was inactive. Also, the result in assay [9], in [10], in assay [11], in assay [20], in [12] and in assay [13] was inactive. The outcome in assay [14], in assay [15], in assay [17], in assay [18] and in assay [19] was inactive.
For the compound `CCC(Cc1c(I)cc(I)c(N)c1I)C(=O)O` (stereo not given), the call in assay [1] was inactive.

One may read the AC50 as the midpoint of the concentration-response curve, whichever way the signal moves.

The record behind these values is PubChem BioAssay (EPA / NIEHS).
